# Results reported in PubChem BioAssay (NCATS).
# Calls of active or inactive are those of the source. The rule behind the calls is not given here.
# System: HIV-1 nucleocapsid protein NCp7 (binding to TG oligonucleotide)
# Experiment: HIV Nucleocapsid (AID 346);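 note: potency is for inhibitors that block NC binding and lower polarization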
# Conditions: HIV-1 NC / fluorescein-TGTGTGTG probe, fluorescence polarization
# Method in brief: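 10 nM TG4xF probe with 100 nM nucleocapsid protein in high-salt Hepes pH 7.5 (250mM NaCl) containing 1uM ZnCl2 and reducing agents. Compound inhibition of binding was read as fluorescein polarization after 1 hr at room temperature.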
# Potency is the fitted concentration of half-maximal effect.
row,SMILES,Potency
1,COC(=O)N1CCC[C@@]2(CCN(C(=O)NC(C)C)C2)C1,> 20 µM (inactive)
2,Cc1noc(C)c1C(=O)N1CCC2(CCN(Cc3ccccc3)CC2)CC1,> 20 µM (inactive)
3,COc1ccc(-c2nc3cnc(N4CCOCC4)nc3n(CCc3ccccc3)c2=O)cc1,> 20 µM (inactive)
4,CN(Cc1ccco1)c1ncncc1-c1cccnc1,> 20 µM (inactive)
5,N#CCCn1c(=O)cnc2cnc(N3CCOCC3)nc21,> 20 µM (inactive)
6,O=C(Nc1ccccc1)N1CCC2(CC1)CCN(C(=O)c1csnn1)CC2,> 20 µM (inactive)
7,COc1ccc(-n2c(=O)cnc3cnc(OC)nc32)cc1,> 20 µM (inactive)
8,CC(=O)N1CCC2(CC1)CN(Cc1ccc(C#N)cc1)C2,> 20 µM (inactive)
9,COCCn1c(=O)c(-c2ccc(Cl)cc2)nc2cnc(OCc3ccccc3)nc21,> 20 µM (inactive)
10,CC(C)CN1CC[C@@]2(CCCN(C(=O)c3cc(C(F)(F)F)cc(C(F)(F)F)c3)C2)C1,> 20 µM (inactive)
11,COc1ccc(Oc2ncc3nc(-c4cc(F)cc(F)c4)c(=O)n(C4CC4)c3n2)cc1,> 20 µM (inactive)
12,COCCNc1nc(-c2ccoc2)nc2ccccc12,> 20 µM (inactive)
13,CCNc1ncc2nc(-c3ccccc3)c(=O)n(Cc3ccc(F)cc3)c2n1,> 20 µM (inactive)
14,COc1ccccc1CN1CC[C@@]2(CCCN(C(=O)c3ccncc3)C2)C1,> 20 µM (inactive)
15,COc1cccc(Cn2c(=O)c(-c3cccs3)nc3cnc(Nc4ccccc4)nc32)c1,> 20 µM (inactive)
16,CN(C)c1ncc2ncc(=O)n(Cc3ccc(F)cc3)c2n1,> 20 µM (inactive)
17,CC(C)CN1CC[C@@]2(CCCN(C(=O)c3ccco3)C2)C1,> 20 µM (inactive)
18,COCCn1c(=O)c(-c2ccc(OC)cc2)nc2cnc(Oc3ccc(OC)cc3)nc21,> 20 µM (inactive)
19,CN(C)C(=O)c1ccc(-c2nc(NCc3cccnc3)c3ccccc3n2)cc1,> 20 µM (inactive)
20,Cc1noc(C)c1-c1nc(N2CCN(C)CC2)c2ccccc2n1,> 20 µM (inactive)

row,SMILES,Potency
1,Cc1ccccc1-c1ccc2ncnc(NC3CC3)c2c1,> 20 µM (inactive)
2,COc1ccccc1CN1CCC2(CC1)CCN(C(=O)c1ccncc1)CC2,> 20 µM (inactive)
3,COCCn1c(=O)c(-c2cc(F)cc(F)c2)nc2cnc(Oc3ccc(OC)cc3)nc21,> 20 µM (inactive)
4,CC(C)NC(=O)N1CCCC2(CCN(C(=O)c3cc(C(F)(F)F)cc(C(F)(F)F)c3)CC2)C1,> 20 µM (inactive)
5,O=C(c1csnn1)N1CCC2(CCCN(c3ccc(-c4ccccc4)cc3)C2)CC1,> 20 µM (inactive)
6,CCNc1ncc2nc(C)c(=O)n(CCc3ccccc3)c2n1,> 20 µM (inactive)
7,COCCn1c(=O)c(-c2cccc(C#N)c2)nc2cnc(OCc3ccccc3)nc21,> 20 µM (inactive)
8,N#CCCn1c(=O)c(-c2ccc(Cl)cc2)nc2cnc(OCc3ccccc3)nc21,> 20 µM (inactive)
9,CN(C)c1ncc2ncc(=O)n(C)c2n1,> 20 µM (inactive)
10,Cn1c(=O)c(-c2cc(F)cc(F)c2)nc2cnc(N3CCOCC3)nc21,> 20 µM (inactive)
11,CN(C)c1ccc(-c2cncnc2NCCc2cnc[nH]2)cc1,> 20 µM (inactive)
12,N#Cc1ccc(CN2CCCC3(CCN(S(=O)(=O)c4ccccc4)CC3)C2)cc1,> 20 µM (inactive)
13,Cc1cnc(CNc2nc(-c3ccoc3)nc3ccccc23)cn1,> 20 µM (inactive)
14,Cc1nc2cnc(Oc3ccccc3)nc2n(Cc2cccs2)c1=O,> 4 µM (inactive)
15,COC(=O)N1CCC2(CCCN(Cc3cc(C(F)(F)F)cc(C(F)(F)F)c3)C2)CC1,> 20 µM (inactive)
16,COCCn1c(=O)c(CCc2ccccc2)nc2cnc(OCc3ccccc3)nc21,> 20 µM (inactive)
17,O=c1cnc2cnc(Nc3ccccc3)nc2n1C[C@H]1CCCO1,> 20 µM (inactive)
18,CN1CCN(c2ncc3nc(-c4ccc(F)cc4)c(=O)n(C4CC4)c3n2)CC1,> 20 µM (inactive)
19,COCC(=O)N1CCC[C@@]2(CCN(c3ccccn3)C2)C1,> 20 µM (inactive)
20,CCNc1ncc2nc(-c3ccc(Cl)cc3)c(=O)n(-c3ccccc3)c2n1,7.07 µM (active)
